Data from PubChem BioAssay (Tox21).
Records with an inconclusive call do not appear. The source made the active and inactive calls. Unless noted, the call rests on the fitted dose curve; in most records, active means well fitted curve in the direction sought with a large enough effect in the repeat runs; inconclusive means weak or mixed curves; inactive means no such curve, though single readings can be large; an effect the other way counts as inactive or inconclusive.

Legend:
[1] = qHTS assay to test for compound auto fluorescence at 535 nm (green) in HEK293 cells (AID 720680)
[2] = qHTS assay to test for compound auto fluorescence at 460 nm (blue) in HEK293 cell free culture (AID 720681)
In short: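 Blue fluorescence (Ex 405/Em 460 nm, triamterene-equivalent) was read immediately after pin transfer of compound or DMSO into medium (DMEM, 10% FBS) without cells.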

[3] = qHTS assay to test for compound auto fluorescence at 535 nm (green) in HEK293 cell free culture (AID 720682)
In short: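 Cell-free medium (DMEM, 10% FBS) receives compound or DMSO by pintool. Plate read directly at Ex 485/Em 535 nm. Signal converted to fluorescein equivalency.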

[4] = qHTS assay to test for compound auto fluorescence at 590 nm (red) in HEK293 cell free culture (AID 720683)
In short: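 Red-channel autofluorescence of compounds in culture medium (DMEM, 10% FBS), no cells, measured at 540/590 nm. Rose Bengal sodium is the reference fluorophore for equivalence.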

[5] = qHTS assay to test for compound auto fluorescence at 590 nm (red) in HepG2 cell free culture (AID 720684)
In short: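 No cells present: MEM + 10% FBS only. Compound pinned in, red label read (540/590 nm). Activity = fluorescence equivalent to Rose Bengal sodium.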

[6] = qHTS assay to test for compound auto fluorescence at 460 nm (blue) in HepG2 cell free culture (AID 720685)
In short: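 Cell-free plates of MEM plus 10% FBS received 23 nL compound or DMSO vehicle; blue-channel (405/460 nm) intensity scored against triamterene as reference fluorophore.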

[7] = qHTS assay to test for compound auto fluorescence at 535 nm (green) in HepG2 cell free culture (AID 720686)
[8] = qHTS assay to test for compound auto fluorescence at 460 nm (blue) in HepG2 cells (AID 720687)
In short: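 Blue-channel autofluorescence (Ex/Em 405/460 nm, triamterene-equivalent) was measured after 1 hr compound exposure at 37 C, 5% CO2. Cells were HepG2, plated overnight at 37 C in MEM plus 10% FBS.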

[9] = qHTS assay to identify small molecule antagonists of the glucocorticoid receptor (GR) signaling pathway - cell viability counter screen (AID 720693); further: nearly all actives have a fitted effect of over 55% in size
[10] = qHTS assay for identifying genotoxic compounds that show differential cytotoxicity against isogenic chicken DT40 cell lines with known DNA damage response pathways - wild type cell line (AID 743012); further: nearly all actives have a fitted effect of over 60% in size; further: potency means the concentration at half of the fitted maximal effect
In short: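 Luminescent ATP viability signal (CellTiter-Glo, 30 min RT) recorded after wild type DT40 cells were incubated with compounds for 40 h at 37 C/5% CO2.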

[11] = qHTS assay for identifying genotoxic compounds that show differential cytotoxicity against isogenic chicken DT40 cell lines with known DNA damage response pathways - Rev3 mutant cell line (AID 743014); further: nearly all actives have a fitted effect of over 55% in size; further: potency means the concentration at half of the fitted maximal effect
[12] = qHTS assay for identifying genotoxic compounds that show differential cytotoxicity against isogenic chicken DT40 cell lines with known DNA damage response pathways - Rad54/Ku70 mutant cell line (AID 743015); further: nearly all actives have a fitted effect of over 60% in size; further: potency means the concentration at half of the fitted maximal effect
[13] = qHTS assay to identify small molecule antagonists of the androgen receptor (AR) signaling pathway - cell viability counter screen (AID 743033; further: nearly all actives have a fitted effect of over 45% in size)
[14] = qHTS assay to identify small molecule antagonists of the androgen receptor (AR) signaling pathway using the MDA cell line - cell viability counter screen (AID 743041; further: nearly all actives have a fitted effect of over 45% in size)
In short: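 Using the breast carcinoma line MDA-kb2 AR-luc, test chemicals were co-incubated with R1881 for 16 h; CellTiter-Fluor reagent, added at 15.5 h, provided a fluorescence measure of live cells.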

[15] = molecular target: Androgen receptor (Homo sapiens) (UniProt P10275); experiment: qHTS assay to identify small molecule agonists of the androgen receptor (AR) signaling pathway using the MDA cell line (AID 743040; further: nearly all actives have a fitted effect of over 20% in size)
In short: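 Stable MMTV-luciferase reporter in MDA-kb2 cells; note the promoter carries GR as well as AR response elements. 16 h compound treatment, 37C, 0% CO2; ONE-Glo luminescence endpoint.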

[16] = molecular target: Androgen receptor (Homo sapiens) (UniProt P10275); experiment: qHTS assay to identify small molecule agonists of the androgen receptor (AR) signaling pathway (AID 743036; active means well fitted activation curve with a large enough effect in the signal ratio in the repeat runs, with a control signal flat, not every such curve was filed as active; the % refers to the signal ratio)
In short: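 AR-bla HEK293 cells, 2,000/well; 4 h preincubation 37C/5% CO2; compound (DMSO) 16 h at 37C; LiveBLAzer B/G FRET substrate 2 h RT; fluorescence intensity read-out.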

[17] = molecular target: Androgen receptor (Homo sapiens) (UniProt P10275); experiment: qHTS assay to identify small molecule antagonists of the androgen receptor (AR) signaling pathway using the MDA cell line (AID 743042; further: nearly all actives have a fitted effect of over 55% in size)
In short: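 Antagonist mode: compounds plus R1881 agonist added to MDA-kb2 AR-luc cells, incubated 16 h at 37C. Luciferase reporter luminescence quantified, with multiplexed CellTiter-Fluor readout for cell viability.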
On the % scale 0 is the no-effect control and ±100 the full control effect.

Chain of Androgen receptor (Homo sapiens) (P10275 whole entry, looked up): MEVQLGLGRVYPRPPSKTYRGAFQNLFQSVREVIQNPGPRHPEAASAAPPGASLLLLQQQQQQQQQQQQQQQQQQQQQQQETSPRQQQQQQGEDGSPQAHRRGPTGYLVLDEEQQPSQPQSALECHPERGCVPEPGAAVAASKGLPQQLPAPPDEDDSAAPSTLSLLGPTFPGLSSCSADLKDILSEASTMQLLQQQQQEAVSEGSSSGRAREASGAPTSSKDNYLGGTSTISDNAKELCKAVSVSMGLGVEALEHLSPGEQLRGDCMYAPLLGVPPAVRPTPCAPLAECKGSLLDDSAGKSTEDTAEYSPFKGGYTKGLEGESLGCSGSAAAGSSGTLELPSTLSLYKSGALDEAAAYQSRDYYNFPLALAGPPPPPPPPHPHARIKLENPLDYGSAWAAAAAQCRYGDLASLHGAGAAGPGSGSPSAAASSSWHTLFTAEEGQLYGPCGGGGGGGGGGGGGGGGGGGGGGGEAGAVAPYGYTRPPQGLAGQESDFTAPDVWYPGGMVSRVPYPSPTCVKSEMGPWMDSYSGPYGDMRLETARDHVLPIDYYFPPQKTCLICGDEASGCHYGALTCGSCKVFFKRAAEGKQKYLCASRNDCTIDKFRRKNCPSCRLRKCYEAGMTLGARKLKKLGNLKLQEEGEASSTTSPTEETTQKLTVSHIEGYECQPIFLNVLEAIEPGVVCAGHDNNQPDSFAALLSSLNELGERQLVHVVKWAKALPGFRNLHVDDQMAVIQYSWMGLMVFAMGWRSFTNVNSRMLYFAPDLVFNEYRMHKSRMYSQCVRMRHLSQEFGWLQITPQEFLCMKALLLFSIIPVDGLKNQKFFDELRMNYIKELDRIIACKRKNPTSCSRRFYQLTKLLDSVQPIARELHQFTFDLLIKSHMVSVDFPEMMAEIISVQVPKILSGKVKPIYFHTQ

CC(=O)Nc1ccccc1O
inactive: outcome [1] | Potency [2] | outcome [3] | outcome [4] | outcome [5] | outcome [6] | outcome [7] | outcome [8] | Potency [9] | Potency [10] | Potency [11] | Potency [12] | Potency [13] | Potency [14]

O=C(N[C@@H](Cc1ccccc1)[C@@H](O)C(=O)N1C[C@@H](O)[C@@H](O)C1)c1cc2cc(Cl)ccc2[nH]1
inactive: outcome [1] | Potency [2] | outcome [3] | outcome [4] | outcome [5] | outcome [6] | outcome [7] | outcome [8] | Potency [9] | Potency [14]

COc1ccc(/C=C/S(=O)(=O)NC(=O)c2ccc(C)cc2Cl)cc1
inactive: outcome [1] | Potency [2] | outcome [3] | outcome [4] | outcome [5] | outcome [6] | outcome [7] | outcome [8] | Potency [9] | Potency [10] | Potency [11] | Potency [12] | Potency [13] | Potency [14]

CC(C)Cc1nccs1
inactive: outcome [1] | Potency [2] | outcome [3] | outcome [4] | outcome [5] | outcome [6] | outcome [7] | outcome [8] | Potency [9] | Potency [10] | Potency [11] | Potency [12] | Potency [13] | Potency [14]

CC(C)NC(=O)c1ccccc1N
inactive: outcome [1] | Potency [2] | outcome [3] | outcome [4] | outcome [5] | outcome [6] | outcome [7] | outcome [8] | Potency [11] | Potency [12] | Potency [13] | Potency [14]

O=C(O)c1ccc2c(c1)nc(C(=O)NC1CCN(C3CC3)CC1)n2Cc1cc(-c2ccc(Cl)s2)on1
inactive: fluorescence, % of fluorescein [1] -0.0247% [at 18.6 µM] | fluorescence, % of fluorescent control [2] 0.0923% [at 18.6 µM] | activity change [3] -0.024% [at 18.6 µM] | fluorescence, % of fluorescent control [4] 0.116% [at 18.6 µM] | fluorescence, % of Rose Bengal [5] -0.135% [at 18.6 µM] | fluorescence, % of fluorescent control [6] -0.029% [at 18.6 µM] | fluorescence, % of fluorescein control [7] -0.0042% [at 18.6 µM] | fluorescence, % of fluorescent control [8] 0.0789% [at 18.6 µM] | Potency [9] | Potency [13]

CC(C)(Cc1c[nH]c2ccccc12)NCC(O)COc1ccccc1C#N (stereo unspecified)
active: Potency [10] 9.44 µM | Potency [11] 13.3 µM | Potency [12] 16.8 µM
inactive: outcome [1] | Potency [2] | outcome [3] | outcome [4] | outcome [5] | outcome [6] | outcome [7] | outcome [8] | Potency [9] | Potency [13]

CCCCCCCCS
inactive: outcome [1] | Potency [2] | outcome [3] | outcome [4] | outcome [5] | outcome [6] | outcome [7] | outcome [8] | Potency [9] | Potency [12] | Potency [13] | Potency [14]

C[C@]12CCC(=O)C=C1[C@@H]1C[C@@H]1[C@H]1[C@@H]3[C@@H]4C[C@@H]4[C@@]4(CCC(=O)O4)[C@@]3(C)CC[C@@H]12
inactive: outcome [1] | Potency [2] | outcome [3] | outcome [4] | outcome [5] | outcome [6] | outcome [7] | outcome [8] | Potency [13] | Potency [14]
active: Potency [10] 9.44 µM | Potency [11] 11.9 µM

Nc1ccc(-c2ccc(F)cc2)cc1
active: Potency [10] 68.6 µM | Potency [11] 48.6 µM | Potency [12] 68.6 µM
inactive: outcome [1] | Potency [2] | outcome [3] | outcome [4] | outcome [5] | outcome [6] | outcome [7] | outcome [8] | Potency [9] | Potency [13]

C=C(C)C(=O)OCCCCCCCCCCOC(=O)C(=C)C
inactive: outcome [1] | Potency [2] | outcome [3] | outcome [4] | outcome [5] | outcome [6] | outcome [7] | outcome [8] | Potency [9] | Potency [13] | Potency [14]
active: Potency [11] 30.6 µM

CC(=O)Nc1ccn(C2COC(COC(=O)c3ccccc3)O2)c(=O)n1 (stereo unspecified)
active: Potency [10] 9.44 µM | Potency [12] 11.9 µM
inactive: outcome [1] | Potency [2] | outcome [3] | outcome [4] | outcome [5] | outcome [6] | outcome [7] | outcome [8] | Potency [9] | Potency [13]

Cc1ccccc1CCO
inactive: outcome [1] | Potency [2] | outcome [3] | outcome [4] | outcome [5] | outcome [6] | outcome [7] | outcome [8] | Potency [9] | Potency [10] | Potency [11] | Potency [12] | Potency [13] | Potency [14]

CC(C)=CCC[C@H](C)CCO
active: Potency [10] 54.5 µM | Potency [11] 48.6 µM | Potency [12] 19.3 µM
inactive: outcome [1] | Potency [2] | outcome [3] | outcome [4] | outcome [5] | outcome [6] | outcome [7] | outcome [8] | Potency [9] | Potency [13] | Potency [14]

CC(=O)CC/C=C(\C)CC/C=C(\C)CC/C=C(\C)CCC=C(C)C
inactive: outcome [1] | Potency [2] | outcome [3] | outcome [4] | outcome [5] | outcome [6] | outcome [7] | outcome [8] | Potency [9] | Potency [10] | Potency [11] | Potency [12] | Potency [13] | Potency [14]

Cc1ccc(NC(=O)c2ccc(CN3CCN(C)CC3)cc2)cc1Nc1nccc(-c2cccnc2)n1
active: Potency [10] 15 µM | Potency [11] 11.9 µM | Potency [12] 13.3 µM
inactive: outcome [1] | Potency [2] | outcome [3] | outcome [4] | outcome [5] | outcome [6] | outcome [7] | outcome [8] | Potency [9] | Potency [13] | outcome [15] | Potency [14]

CCOc1ccc(NC(C)=O)cc1N
inactive: outcome [1] | Potency [2] | outcome [3] | outcome [4] | outcome [5] | outcome [6] | outcome [7] | outcome [8] | Potency [10] | Potency [11] | Potency [12] | Potency [13] | outcome [16] | outcome [15] | Potency [17]

O=C(O)CCc1nc2ccccc2[nH]1
inactive: outcome [1] | Potency [2] | outcome [3] | outcome [4] | outcome [5] | outcome [6] | outcome [7] | outcome [8] | Potency [9] | Potency [10] | Potency [11] | Potency [12] | Potency [13] | Potency [14]

Oc1ccc(Oc2ccccc2)cc1
inactive: outcome [1] | Potency [2] | outcome [3] | outcome [4] | outcome [5] | outcome [6] | outcome [7] | outcome [8] | Potency [13]
active: Potency [10] 20.6 µM | Potency [11] 23.1 µM | Potency [12] 36.6 µM
